# Laboratory results taken from PubChem BioAssay (NCATS).
# A number with no mark means an inactive call. The call rests on the fitted dose curve; in most records, active means well fitted curve in the direction sought with a large enough effect; inconclusive means small, poorly fitted or top-dose-only effect, or another doubt; inactive means no such curve, though single readings can be large or run the other way.
# Assay: Validation qHTS assay for inhibitors of Activation Induced Cytidine Deaminase (AID): UDG Counterscreen signal (AID 1347427); further: 0% is about no effect
# Settings: biochemical UDG counterscreen, fluorescence signal; series mostly up to 115 µM; activity, negative = inhibition: at the top concentration
# Text: Assay Provider (PI) Patricia Gearhart Ph.D.
# National Institute on Aging
# National Institute of Health (NIH), Bethesda, MD
# Assay Provider (PI) Rahul Kohli Ph.D.
# Perelman School of Medicine
# University of Pennsylvania, Philadelphia, PA
# Activation-Induced Deaminase (AID) is a cytosine deaminase which converts cytosine into uracil within stretches of ssDNA. The presence of uracil in DNA initiates a cascade of mutagenic DNA repair to introduce point mutations and DNA double strand breaks. Specific targeting of AID to the immunoglobulin heavy chain loci (Igh) promotes mutagenesis in the antibody variable region for somatic hypermutation (SHM) or switch regions leading to class switch recombination (CSR). However, AID also plays a role in accumulating unnecessary mutations across the genome. Mis-targeting of AID results in the initiation of tumor development and leads to greater drug resistance among cancer cells when continually expressed. To identify an AID inhibitor, a small molecule library will be screened in collaboration with NCATS core facility at NIH. To confirm biological function, inhibitors will be examined in an in vitro murine B-cell activation assay and subsequent secondary validation screens. Top molecules will be further screened to identify inhibitory efficacy against a wild type primary splenocytes assay. Using these approaches, we hope to identify a small molecule with great efficacy and low toxicity for use as a molecular probe to further characterize AID's intricacies, or even as a therapeutic.
# A FRET based analysis of cytosine deamination, was developed to identify potential inhibitors of AID catalytic activity. This screen has two signal output, Read 1 evaluates the AID inhibition response. The second readout (Read 2) evaluates UDG response and is uses as a counterscreen to exclude false positive inhibitors. Inhibition in AID and inactivity in the UDG signal is the desired outcome for this assay.
# SEQUENCE No. (e.g., 1, 2, 3, etc.); […] (e.g., Cells, Incubation, Reagent, etc.); VALUE; DESCRIPTION
# 1a; Reagent; 3 uL; [4/3x] 1 uM AID/2.67 U/mL UDG
# 1b; Reagent; 3 uL; 2 U/mL UDG
# 1c; Reagent; 3 uL; 1 uM AID
# 2a; Compound; 46 nL; Follow-up plates (0.64 uM - 10 mM)
# 2b; Control; 46 nL; ATA ([…] - 10 mM)
# 3; Time; 10 min; incubation at room temperature
# 5; Time; 4 hr; incubation at room temperature
# 6; Reagent; 4 uL; [2x] 250 mM NaOH
# 7; Time; 15 sec; centrifuge at 1000 rpm
# 8; Time; 30 min; incubation at room temperature
# 9a; Detection; fluorescence (Read 1: AID); EnVision (PerkinElmer) plate reader, 540 excitation and 590 emission filters
# 9b; Detection; fluorescence (Read 2: UDG); EnVision (PerkinElmer) plate reader, 560 excitation and 665 emission filters
# NOTES (numbers refer to sequence above)
# 1a; Reagents were dispensed in a medium-binding black solid-bottom Greiner plates (789176F) using a BioRptr liquid dispenser. Dispense 3 uL of [4/3x] 1 uM AID (provided by Kohli lab) and [4/3x] 2 U/mL UDG (NEB M0280L) into columns 1, 2, 5 to 48.
# 1b; Dispense 3 uL of [4/3x] 2 U/mL UDG into column 3.
# 1c; Dispense 3 uL of [4/3x] 1 uM AID into column 4.
# 2b; 10 mM Aurintricarboxylic Acid (Sigma A1895) (ATA, 8-point, n = 2, 1:2.5 dilution in column 2) double pin-transferred (Dip Factor = 2) using the Kalypsys (Wako USA) pintool equipped with a 1536 pinhead for a [final] range of 186 nM - 114 uM.
# 3; Room temperature incubation.
# 4; Dispense 1 uL of substrate mixture from the Kohli lab [4x] […] DJC20 and [4x] 250 nM DJC23 into columns 1 to 48 .
# 5; Room temperature incubation.
# 6; Dispense 4 uL of substrate mixture [2x] 250 mM NaOH into columns 1 to 48.
# 7; Centrifugation step to remove bubbles.
# 8; Room temperature incubation
# 9a; Fluorescence signal (column label AID) was read using the EnVision plate reader. Excitation filter = 540(8) nm, barcode = 311; Emission filter = 590(20) nm, barcode = 217; Mirror = D555, barcode = 405.
# 9b; Fluorescence signal (column label UDG) was read using the EnVision plate reader. […]
row,Compound,"activity, negative = inhibition"
1,Oc1ccc(O)cc1,-16.5%
2,CC(=O)O[C@H]1C[C@@H]2CC[C@@H]3[C@H](CC[C@@]4(C)[C@H]3C[C@H]([N+]3(C)CCCCC3)[C@@H]4OC(C)=O)[C@@]2(C)C[C@@H]1[N+]1(C)CCCCC1,15.4%
3,CC[C@H](C)C(=O)O[C@H]1CCC=C2C=C[C@H](C)[C@H](CC[C@@H]3C[C@@H](O)CC(=O)O3)[C@H]21,10.6%
4,C[C@@H]1C(=O)NC2=Nc3cccc(Cl)c3CN21,11.2%
5,CC1(C)CCC(NC(=O)[C@@H](N)CCC(=O)O)CC1,14.3%
6,C1CCc2nnnn2CC1,2.75%
7,COC(=O)[C@H]1[C@H]2C[C@H]3c4[nH]c5ccccc5c4CCN3C[C@H]2CC[C@@H]1O,3.11%
8,O=C(O)c1cc2cc(Cc3cccnc3)ccc2o1,14.3%
9,Nc1cc(Cl)c(NC2=NCCN2)c(Cl)c1,11.8%
10,CCCn1c(=O)[nH]c(=O)c2[nH]cnc21,13.1%
11,COc1cc2c(cc1O)CC[C@@H]1[C@@H]2CC[C@]2(C)[C@@H](O)CC[C@@H]12,10.2%
12,CC(C)C[C@H]1C(=O)N2CCC[C@H]2[C@]2(O)O[C@](NC(=O)[C@@H]3C=C4c5cccc6[nH]c(Br)c(c56)C[C@H]4N(C)C3)(C(C)C)C(=O)N12,7.21%
13,CNCCC=C1c2ccccc2CCc2ccccc21,4.6%
14,N[C@H](CO)C(=O)O,8.45%
15,CN1C2CCC1CC(OC(=O)c1c[nH]c3ccccc13)C2 (centres undefined),1.24%
16,CNCCC(Oc1ccccc1C)c1ccccc1 (centres undefined),10.7%
17,CCC(NC(C)C)C(O)c1ccc(O)c(O)c1 (centres undefined),-8.07%
18,O=C1CCC(c2ccc(-n3ccnc3)cc2)=NN1,-2.71%
19,C[C@]12CC[C@@H]3c4ccc(O)cc4CC[C@H]3[C@@H]1CC[C@@H]2O,5.95%
20,N[C@@H](Cc1cnc[nH]1)C(=O)O,8.97%
21,CC(C)COC(=O)OCN1C(=O)CN(CCN2CC(=O)N(COC(=O)OCC(C)C)C(=O)C2)CC1=O,5.7%
22,C[N+]1(CCCCC[N+]2(C)CCCC2)CCCC1,13.4%
23,CC(CCc1ccccc1)NCC(O)c1ccc(O)c(C(N)=O)c1 (centres undefined),12%
24,CCCC1O[C@@H]2C[C@H]3[C@@H]4CCC5=CC(=O)C=C[C@]5(C)[C@H]4[C@@H](O)C[C@]3(C)[C@]2(C(=O)CO)O1 (some centres undefined),12.7%
